About 83,000 compounds went through this panel and 20% of them were active in at least one assay; those are over-represented in the sample as a whole.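 The endpoint reported here, percent growth, reads 100 for growth as untreated, 0 for no net growth and -100 for all cells dead.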 Unmarked numbers belong to inactive results. Activity calls are given as the source filed them. The calls were made as follows: active = growth percent below 10; inactive = the rest.
What was measured:
Experiment in all cases: NCI-60 one-dose screen, 48 h (100 = growth as untreated, 0 = no growth, -100 = all killed)
Conditions in all cases: 10 µM unless noted
T-47D breast = test system: T-47D breast
BT-549 breast = test system: BT-549 breast
MDA-MB-435 melanoma = test system: MDA-MB-435 melanoma
SW-620 colon = test system: SW-620 colon
MCF7 breast = test system: MCF7 breast
HCT-116 colon = test system: HCT-116 colon
HCC-2998 colon = test system: HCC-2998 colon
KM12 colon = test system: KM12 colon

Compound | growth (T-47D breast) | growth (BT-549 breast) | growth (MDA-MB-435 melanoma) | growth (SW-620 colon) | growth (MCF7 breast) | growth (HCT-116 colon) | growth (HCC-2998 colon) | growth (KM12 colon)
O=C1Nc2ccc(C(=O)O)c(O)c2C1=O | 106% | 106% | 106% | 104% | 104% | 108% | 117% | 106%
CC[n+]1c(/C=C/c2ccc(N3CCCC3)cc2)cccc1/C=C/c1ccc(N2CCCC2)cc1 | -61% (active) | -89.7% (active) | -70.7% (active) | -88.1% (active) | -85.5% (active) | -54.7% (active) | -82.5% (active) | -81.5% (active)
O=C(/C=C/c1ccc(C(F)(F)F)cc1)c1ccc(Nc2nc(NCCO)nc(NCCO)n2)cc1 | 37.2% | 21.3% | 92.8% | 1.28% (active) | 13.1% | -25.4% (active) | 97.4% | 19%
COC(=O)C1CCN(S(=O)(=O)c2ccc(-c3ccccc3)cc2)CC1 | 102% | 129% | 111% | 102% | 99.7% | 115% | 103% | 102%
O=C(N/N=C/c1cccc([N+](=O)[O-])c1)c1ccc(Br)o1 | 83.4% | 103% | 106% | 116% | 78.1% | 100% | 87.2% | 109%
C/C(=C\CCc1ccoc1)CC/C=C(\C)CCCN1CCSCC1 | 60.9% | 77.7% | 91.1% | 86.1% | 43.2% | 53.8% | 74.6% | 81%
CC(C)Sc1nc(-c2ccc(Br)cc2)c(C#N)c(N2CCCCC2)n1 | 94.3% | 109% | 95.7% | 102% | 93.1% | 100% | 121% | 95.9%
Cc1cc(C(=O)Nc2ccc3cc(CN4CCOCC4)ccc3n2)c(C)n1-c1ccccc1 | -2.49% (active) | -1.74% (active) | 4.74% (active) | 64.1% | 7.41% (active) | 29.4% | 50.8% | 11%
O=C(CSc1nnc(-c2cc(-c3ccccc3)nc3ccccc23)o1)c1ccc(Br)cc1 | 102% | 96.9% | 104% | 107% | 111% | 101% | 113% | 107%
O=C(Nc1nc(-c2ccc(Cl)cc2)cs1)c1cc(-c2ccc(Br)cc2)nc2ccc(Cl)cc12 | 53% | -15.9% (active) | -21.6% (active) | 34.9% | 16.4% | 5.84% (active) | 109% | 24.8%
O=C1C(=O)c2c(nc3ccc(Cl)cn23)-c2ccccc21 | -55.8% (active) | -99.4% (active) | -89.5% (active) | -100% (active) | -88% (active) | -95.3% (active) | -95.8% (active) | -68.7% (active)
COc1ccc2c(c1)sc1nc(-c3ccc(Br)cc3)cn12 | 85% | 120% | 103% | 101% | 80.4% | 92.4% | 115% | 102%
Nc1ccccc1-c1ccn[nH]1 | 93.5% | 91.2% | 93.2% | 96.7% | 100% | 92.7% | 97.2% | 82.3%
N#Cc1c(-c2ccccc2)cc(-c2ccccc2)n(CCCCC(=O)O)c1=O | 103% | 91% | 59.4% | 90.9% | 78.2% | 93.3% | 95.6% | 79.7%
O=C(/C=C/c1cccc(Nc2ccnc3cc(Cl)ccc23)c1)c1ccc(Cl)cc1 | 39.8% | 54.3% | 56.9% | 24.7% | 27.6% | 14.2% | 71.4% | 62.6%
CS(=O)(=O)N1CCN(Cc2cc3nc(-c4cccc5[nH]ncc45)nc(N4CCOCC4)c3s2)CC1 (tested in a mixture with another compound) | -7.59% (active) | 33.6% | 15.9% | 40.8% | 6.96% (active) | 23.8% | -9.43% (active) | 24.8%
CC[C@@H](C)/C=C(C)/C=C/C(=O)c1c(O)c(-c2ccc(O)cc2)cn(OC2CC(=O)CCC(C)OC(=O)CC2O)c1=O (some centres undefined) | 25.8% | 14.6% | 12.4% | 22.9% | 21.7% | 18.5% | 8.22% (active) | 19.8%
Cc1c2oc3c(C)ccc(C(=O)OC(C)C4NC(=O)C(C(C)C)N(C)C(=O)CN(C)C(=O)C5CCCN5C(=O)C(C(C)C)NC4=O)c3nc-2c(C(=O)OC(C)C2NC(=O)C(C(C)C)N(C)C(=O)CN(C)C(=O)C3CCCN3C(=O)C(C(C)C)NC2=O)c(N)c1=O (centres undefined) | 5.74% (active) | -38.1% (active) | -71.1% (active) | 3.76% (active) | 5.55% (active) | 7.39% (active) | -34.4% (active) | 0.674% (active)
CC(=O)N1N=C(c2ccc(Cl)cc2)CC1c1c(C)nn(-c2ccccc2)c1N(C)Cc1ccccc1 (centres undefined) | 59.6% | 88.5% | 87% | 80.6% | 72.2% | 53.1% | 88.2% | 74.8%
CC(C)N(Cc1ccccc1)c1c(S)ssc1=S | 18.2% | -4.86% (active) | 11.8% | 9.47% (active) | 3.04% (active) | 5.93% (active) | 24.8% | 11.5%
O=C(CNC(=O)c1cccc2ccccc12)Nc1ccccc1Oc1cccc(O)c1 | 42.3% [5 µM] | 18.7% [5 µM] | -48% [5 µM] (active) | 20.3% [5 µM] | 20.5% [5 µM] | 8.18% [5 µM] (active) | 58.3% [5 µM] | 22.8% [5 µM]
COc1ccc(-c2cc(-c3nnc(SCC(=O)Nc4ccc(C(C)=O)cc4)n3-c3ccccc3)c3ccccc3n2)cc1OC | 84% | 86.1% | 105% | 104% | 95.2% | 83.4% | 99.6% | 95.9%
O=C(N/N=C/c1ccc(Cl)cc1Cl)c1ccccc1Nc1cccc(C(F)(F)F)c1 | 83.4% | -57.4% (active) | 70.7% | 84.4% | 280% | 60.7% | 88.2% | 79%
CCOc1cc(/C=C/C(=O)C(C(=O)/C=C/c2ccc(OC(=O)CNc3nnc(C)s3)c(OCC)c2)C(=O)CNc2nnc(C)s2)ccc1OC(=O)CNc1nnc(C)s1 | 68.2% | -56.2% (active) | -8.14% (active) | -64.8% (active) | -6.02% (active) | -77.7% (active) | -64.8% (active) | -64.4% (active)
CC(=O)Nc1cc2c3c(cccc3c1)-c1ccccc1-2 | 75.4% | 64.7% | 68.4% | 99.7% | 96.9% | 95.9% | 87.8% | 51.1%
Cc1ccc(C2=Nc3c(ccc4c(C)c(C)c(=O)oc34)OC2)cc1 | 89.8% | 94% | 104% | 108% | 115% | 95.5% | 96.1% | 97.8%
CCOC1Oc2ccccc2C(=O)/C1=N/c1nccs1 (centres undefined) | 66.5% | 77.1% | 104% | 87.1% | 79.1% | 92.9% | 99.7% | 93.5%
O=C(Nc1nc2c(C(F)(F)F)cccc2s1)c1cc(Cl)ccc1O | -1.67% (active) | -13.4% (active) | 5.71% (active) | 12.2% | 7.63% (active) | -1.3% (active) | 19.3% | 10.5%

— PubChem BioAssay (NCI)
